{"source": "PubChem BioAssay (Tox21)", "note": "Results filed as inconclusive are left out. Active and inactive are the calls of the source. Calls come from the whole dose curve. % is set by controls: 0 for no effect and ±100 for the full control effect.", "data": [{"molecular_target": "5-hydroxytryptamine receptor 2A (Homo sapiens) (UniProt P28223)", "sequence (P28223 whole entry, looked up)": "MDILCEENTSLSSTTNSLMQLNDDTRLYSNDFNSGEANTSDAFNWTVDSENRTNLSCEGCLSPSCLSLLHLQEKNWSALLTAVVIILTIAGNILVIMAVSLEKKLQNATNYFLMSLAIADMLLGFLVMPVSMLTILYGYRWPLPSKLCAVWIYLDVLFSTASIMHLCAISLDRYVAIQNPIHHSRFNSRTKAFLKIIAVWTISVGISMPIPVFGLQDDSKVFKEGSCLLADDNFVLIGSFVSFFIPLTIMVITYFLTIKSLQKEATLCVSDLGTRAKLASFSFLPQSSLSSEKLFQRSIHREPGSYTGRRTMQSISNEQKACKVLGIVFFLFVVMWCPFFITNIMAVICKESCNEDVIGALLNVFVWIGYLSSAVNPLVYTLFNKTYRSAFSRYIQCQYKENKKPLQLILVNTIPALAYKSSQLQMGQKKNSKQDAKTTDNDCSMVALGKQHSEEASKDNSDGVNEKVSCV", "test": "5-hydroxytryptamine receptor 2A (HTR2A) small molecule agonists, cell-based qHTS assay (AID 1963587); note: nearly all actives have a fitted effect of over 30% in size", "details": "HTR2A-CHO cells, calcium flux fluorescence, agonist mode; series mostly up to 76.8 µM; activation: at the top concentration", "excerpt": "National Center for Advancing Translational Sciences [NCATS]\nDivision of Preclinical Innovation [DPI]\nU.S. Environmental Protection Agency [EPA]\nNational Institutes of Environmental Health Sciences [NIEHS]\nNational Toxicology Program [NTP]\nU.S. Food and Drug Administration [FDA]\nThe HTR2A receptor is a subtype of the 5-HT2 receptor that belongs to the serotonin receptor family and is a G protein-coupled receptor (GPCR). The HTR2A-CHO cell line stably expressing human 5-hydroxytryptamine receptor 2A (HTR2A) can be used for screening agonists of interactions between 5-HT2 and its ligands. The HTR2A-CHO calcium flux assay is a homogeneous fluorescence-based assay for detecting the intracellular calcium level using FDSS kinetic plate reader system.\nHTR2A-CHO cells were dispensed at 2000 cells/3uL/well in 1536-well black-clear bottom plates using a Multidrop Dispenser. After the assay plates were incubated at a 37 C/5% CO2 incubator for 18 h, 3 uL of Dye Loading Buffer was transferred to the assay plate by a Flying Reagent Dispenser. The assay plates were incubated at 37 C for 1h. For agonist mode, 23 nL of compounds dissolved in DMSO, positive controls or DMSO only was transferred to the assay plate by a pin tool. The fluorescence intensity in the plates was measured using FDSS 7000EX kinetic plate reader for 2 min at 1 sec intervals.", "values": [{"compound": "N=C(N)c1ccccc1", "activation": "1.34% (inactive)"}, {"compound": "CCC(C)NC(N)=O", "note": "(stereo not given)", "activation": "1.24% (inactive)"}, {"compound": "CCCN1CCCC[C@H]1C(=O)Nc1c(C)cccc1C", "activation": "-1.35% [at 35.6 µM] (inactive)"}, {"compound": "Cc1nc(-c2ccc3c(c2)CCN(CCC2CCC(NC(=O)/C=C/c4ccc(F)cc4)CC2)CC3)no1", "note": "(stereo not given)", "activation": "-0.365% [at 35.6 µM] (inactive)"}, {"compound": "Nc1ccc(S(=O)(=O)Nc2ccc(Cl)nn2)cc1", "activation": "2.47% [at 35.6 µM] (inactive)"}, {"compound": "Clc1nc(Cl)c(Cl)c(Cl)c1Cl", "Potency": "inactive"}, {"compound": "NC(=O)Cc1cccc2ccccc12", "activation": "-0.6% (inactive)"}, {"compound": "CCn1c2ccccc2c2ccccc21", "activation": "8.79% (inactive)"}, {"compound": "NC1CCCCC1N", "note": "(stereo not given)", "Potency": "inactive"}, {"compound": "CC(S)C(=O)NCC(=O)O", "note": "(stereo not given)", "activation": "0.654% [at 35.6 µM] (inactive)"}, {"compound": "C/C=C(\\C)C(=O)OC/C=C(\\C)CCC=C(C)C", "activation": "-0.544% (inactive)"}, {"compound": "O=C(O)c1ccc(C(=O)O)c(C(=O)O)c1", "Potency": "inactive"}, {"compound": "ON=C1CCCCC1", "Potency": "inactive"}, {"compound": "c1ccc2cc3c4ccccc4c4ccccc4c3cc2c1", "activation": "2.76% (inactive)"}, {"compound": "CC12CC3CC(C)(C1)CC(N)(C3)C2", "activation": "0.301% [at 35.6 µM] (inactive)"}, {"compound": "Cc1ccc(S(=O)(=O)NC2CCCCC2)cc1", "activation": "0.454% (inactive)"}, {"compound": "OCc1ccccc1O", "activation": "-0.76% [at 35.6 µM] (inactive)"}, {"compound": "CCC(C)c1ccccc1", "note": "(stereo not given)", "activation": "-0.158% (inactive)"}, {"compound": "COC(C)(C)CCO", "activation": "-0.986% (inactive)"}, {"compound": "OCCC(F)(F)C(F)(F)C(F)(F)C(F)(F)C(F)(F)C(F)(F)F", "activation": "-0.456% (inactive)"}, {"compound": "NS(=O)(=O)c1ccc(N2CCCCS2(=O)=O)cc1", "activation": "5.61% [at 35.6 µM] (inactive)"}, {"compound": "CCCCSCCCC", "activation": "-0.229% (inactive)"}, {"compound": "CCCCCCCCCCCCCC", "activation": "0.193% (inactive)"}, {"compound": "CCCCCCCCSCCO", "activation": "4.07% (inactive)"}, {"compound": "C[Si](C)O[Si](C)(C)O[Si](C)(C)O[Si](C)C", "activation": "0.395% (inactive)"}, {"compound": "O=C(C(=O)c1ccco1)c1ccco1", "activation": "6.17% (inactive)"}, {"compound": "Nc1cccc2c1CN(C1CCC(=O)NC1=O)C2=O", "note": "(stereo not given)", "activation": "-10.6% [at 35.6 µM] (inactive)"}, {"compound": "CC(=O)C(C)O", "note": "(stereo not given)", "activation": "3.24% (inactive)"}, {"compound": "CC(C)(C)c1n[nH]c(=O)n(N)c1=O", "activation": "1.25% (inactive)"}, {"compound": "Cc1ccc(C2OC[C@@H]3OC(c4ccc(C)cc4)O[C@H]([C@H](O)CO)[C@@H]3O2)cc1", "note": "(stereo not given in full)", "activation": "-1.38% (inactive)"}, {"compound": "CC(C)(C)CC(C)(C)c1ccc(Nc2ccc(C(C)(C)CC(C)(C)C)cc2)cc1", "activation": "5.4% [at 7.02 µM] (inactive)"}, {"compound": "C=C(C)[C@H]1CC=C(C)CC1", "activation": "1.03% (inactive)"}, {"compound": "COc1cc(C)c(Cc2cnc(N)nc2N)cc1OC", "activation": "-3.62% [at 35.6 µM] (inactive)"}, {"compound": "O=C(O)c1ccco1", "activation": "-0.641% (inactive)"}, {"compound": "O=C(O)c1cc(-c2ccccc2)nc2ccccc12", "Potency": "inactive"}, {"compound": "NCCCN1CCN(CCCN)CC1", "activation": "2.23% (inactive)"}, {"compound": "Cc1ccccc1OCC(O)CO", "note": "(stereo not given)", "activation": "-6.43% [at 35.6 µM] (inactive)"}, {"compound": "O=c1[nH]c2cc(C(F)(F)F)c(N3CCOCC3)cc2n(CP(=O)(O)O)c1=O", "activation": "-1.16% [at 35.6 µM] (inactive)"}, {"compound": "CCn1cc(C(=O)O)c(=O)c2cc3c(cc21)OCO3", "Potency": "inactive"}, {"compound": "CCOC(=O)OC(=O)OCC", "activation": "-0.624% (inactive)"}]}]}
